# Results published in the supplement of paper PMC4022240.
# ± gives the standard deviation.
# B1: H3 1-13 A Rcit T K Q Tph A R K S T G G (peptide)
# chain: ARTKQTARKSTGG
# B2: H3 1-13 A R T K Q T A R Kme2 Sph T G G (peptide)
# chain: ARTKQTARKSTGG
# B3: H3 1-13 A Rcit T K Q T A R Kac S T G G (peptide)
# chain: ARTKQTARKSTGG
# B4: H3 1-13 A Rme T Kme2 Q T A R K S T G G (peptide)
# chain: ARTKQTARKSTGG
# B5: H3 1-13 A Rcit T Kac Q T A R K S T G G (peptide)
# chain: ARTKQTARKSTGG
# B6: H3 1-13 A Rme T Kac Q T A R K S T G G (peptide)
# chain: ARTKQTARKSTGG
# B7: H3 1-13 A Rcit T Kme3 Q T A R K S T G G (peptide)
# chain: ARTKQTARKSTGG
# B8: H3 1-13 A Rme T K Q T A R K S T G G (peptide)
# chain: ARTKQTARKSTGG
# B9: H3 1-13 A Rme T Kme3 Q T A R K S T G G (peptide)
# chain: ARTKQTARKSTGG
# B10: H3 1-13 A Rcit Tph K Q T A R K S T G G (peptide)
# chain: ARTKQTARKSTGG
# Legend:
# Assay in all cases: peptide microarray binding signal (635 nm), min-max normalized on array (fraction of array maximum); higher = stronger binding
# Conditions in all cases: peptide region: H3 1-13
# [1] = target: T1, HaloTag-ATRX ADD domain (163-292)
# T1 chain: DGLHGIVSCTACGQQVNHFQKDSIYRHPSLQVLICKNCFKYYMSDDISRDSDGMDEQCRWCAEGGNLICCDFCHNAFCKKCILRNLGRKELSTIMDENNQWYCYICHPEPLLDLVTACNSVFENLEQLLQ
# Protocol: (§1)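 Histone 13-mer peptides were synthesized as cellulose conjugates with a C-terminal 20-atom PEG linker and printed in triplicate on nitrocellulose. The sequence given is the unmodified backbone; PTMs (Kme1/2/3, Kac, Sph/Tph, Rme/Rme2a/Rme2s, Rcit) are listed in the label and the 'peptide modifications' condition. Slides were probed at 4 °C for 1 h with biotin-labelled (HQ)5-HaloTag reader fusions (ATRX-ADD, ING2-PHD) then streptavidin-Alexa647, or with rabbit histone antibodies then anti-rabbit Alexa647. The mean 635 nm signal of the triplicate spots was scaled 0-1 between the lowest and highest values on each array.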
# [2] = target: HaloTag-ING2 PHD (mouse Ing2 200-280)
# Protocol: as §1
# [3] = target: anti-H3K4me3 antibody ab8580
# Protocol: as §1
# [4] = target: anti-H3K9me3 antibody ab8898
# Protocol: as §1
# [5] = peptide modifications: H3R2cit H3T6ph, binder concentration: 1:2,000 dilution
# [6] = peptide modifications: H3R2cit H3T6ph, binder concentration: 1:10,000 dilution
# [7] = peptide modifications: H3K9me2 H3S10ph, binder concentration: 1:2,000 dilution
# [8] = peptide modifications: H3K9me2 H3S10ph, binder concentration: 1:10,000 dilution
# [9] = peptide modifications: H3R2cit H3K9ac, binder concentration: 1:2,000 dilution
# [10] = peptide modifications: H3R2cit H3K9ac, binder concentration: 1:10,000 dilution
# [11] = peptide modifications: H3R2me1 H3K4me2, binder concentration: 1:2,000 dilution
# [12] = peptide modifications: H3R2me1 H3K4me2, binder concentration: 1:10,000 dilution
# [13] = peptide modifications: H3R2cit H3K4ac, binder concentration: 1:2,000 dilution
# [14] = peptide modifications: H3R2cit H3K4ac, binder concentration: 1:10,000 dilution
# [15] = peptide modifications: H3R2me1 H3K4ac, binder concentration: 1:2,000 dilution
# [16] = peptide modifications: H3R2me1 H3K4ac, binder concentration: 1:10,000 dilution
# [17] = peptide modifications: H3R2cit H3K4me3, binder concentration: 1:2,000 dilution
# [18] = peptide modifications: H3R2cit H3K4me3, binder concentration: 1:10,000 dilution
# [19] = peptide modifications: H3R2me1, binder concentration: 1:2,000 dilution
# [20] = peptide modifications: H3R2me1, binder concentration: 1:10,000 dilution
# [21] = peptide modifications: H3R2me1 H3K4me3, binder concentration: 1:2,000 dilution
# [22] = peptide modifications: H3R2me1 H3K4me3, binder concentration: 1:10,000 dilution
# [23] = peptide modifications: H3R2cit H3T3ph, binder concentration: 1:2,000 dilution
# [24] = peptide modifications: H3R2cit H3T3ph, binder concentration: 1:10,000 dilution
binder,measurement,setting,value
B1,peptide microarray binding signal,"[1]; peptide modifications: H3R2cit H3T6ph, binder concentration: 50 nM",0.00621 ± 0.00039
same,peptide microarray binding signal,"[1]; peptide modifications: H3R2cit H3T6ph, binder concentration: 500 nM",0.0199 ± 0.0043
same,peptide microarray binding signal,"[2]; peptide modifications: H3R2cit H3T6ph, binder concentration: 10 nM",0.00382 ± 0.00065
same,peptide microarray binding signal,"[2]; peptide modifications: H3R2cit H3T6ph, binder concentration: 100 nM",0.0157 ± 0.0039
same,peptide microarray binding signal,[3]; [5],0.00345 ± 0.00082
same,peptide microarray binding signal,[3]; [6],0.00348 ± 0.00034
same,peptide microarray binding signal,[4]; [5],0.00166 ± 0.00026
same,peptide microarray binding signal,[4]; [6],0.00173 ± 0.00011
B2,peptide microarray binding signal,"[1]; peptide modifications: H3K9me2 H3S10ph, binder concentration: 50 nM",0.0356 ± 0.0038
same,peptide microarray binding signal,"[1]; peptide modifications: H3K9me2 H3S10ph, binder concentration: 500 nM",0.0593 ± 0.0025
same,peptide microarray binding signal,"[2]; peptide modifications: H3K9me2 H3S10ph, binder concentration: 10 nM",0.00615 ± 8.7e-05
same,peptide microarray binding signal,"[2]; peptide modifications: H3K9me2 H3S10ph, binder concentration: 100 nM",0.0145 ± 0.0016
same,peptide microarray binding signal,[3]; [7],0.00119 ± 1.7e-05
same,peptide microarray binding signal,[3]; [8],0.000456 ± 3.6e-05
same,peptide microarray binding signal,[4]; [7],0.0144 ± 0.0017
same,peptide microarray binding signal,[4]; [8],0.00375 ± 0.00021
B3,peptide microarray binding signal,"[1]; peptide modifications: H3R2cit H3K9ac, binder concentration: 50 nM",0.0152 ± 0.00082
same,peptide microarray binding signal,"[1]; peptide modifications: H3R2cit H3K9ac, binder concentration: 500 nM",0.0454 ± 0.005
same,peptide microarray binding signal,"[2]; peptide modifications: H3R2cit H3K9ac, binder concentration: 10 nM",0.0489 ± 0.0051
same,peptide microarray binding signal,"[2]; peptide modifications: H3R2cit H3K9ac, binder concentration: 100 nM",0.0881 ± 0.024
same,peptide microarray binding signal,[3]; [9],0.0231 ± 0.0037
same,peptide microarray binding signal,[3]; [10],0.0127 ± 0.00061
same,peptide microarray binding signal,[4]; [9],0.00818 ± 0.001
same,peptide microarray binding signal,[4]; [10],0.00502 ± 0.00055
B4,peptide microarray binding signal,"[1]; peptide modifications: H3R2me1 H3K4me2, binder concentration: 50 nM",0.00715 ± 0.0002
same,peptide microarray binding signal,"[1]; peptide modifications: H3R2me1 H3K4me2, binder concentration: 500 nM",0.017 ± 0.0047
same,peptide microarray binding signal,"[2]; peptide modifications: H3R2me1 H3K4me2, binder concentration: 10 nM",0.219 ± 0.059
same,peptide microarray binding signal,"[2]; peptide modifications: H3R2me1 H3K4me2, binder concentration: 100 nM",0.175 ± 0.047
same,peptide microarray binding signal,[3]; [11],0.269 ± 0.14
same,peptide microarray binding signal,[3]; [12],0.0639 ± 0.0072
same,peptide microarray binding signal,[4]; [11],0.00439 ± 0.0014
same,peptide microarray binding signal,[4]; [12],0.00392 ± 0.00093
B5,peptide microarray binding signal,"[1]; peptide modifications: H3R2cit H3K4ac, binder concentration: 50 nM",0.0109 ± 0.00013
same,peptide microarray binding signal,"[1]; peptide modifications: H3R2cit H3K4ac, binder concentration: 500 nM",0.045 ± 0.0051
same,peptide microarray binding signal,"[2]; peptide modifications: H3R2cit H3K4ac, binder concentration: 10 nM",0.0563 ± 0.014
same,peptide microarray binding signal,"[2]; peptide modifications: H3R2cit H3K4ac, binder concentration: 100 nM",0.125 ± 0.011
same,peptide microarray binding signal,[3]; [13],0.00725 ± 0.0029
same,peptide microarray binding signal,[3]; [14],0.00656 ± 0.0011
same,peptide microarray binding signal,[4]; [13],0.00782 ± 0.0003
same,peptide microarray binding signal,[4]; [14],0.0049 ± 0.00038
B6,peptide microarray binding signal,"[1]; peptide modifications: H3R2me1 H3K4ac, binder concentration: 50 nM",0.00636 ± 0.00044
same,peptide microarray binding signal,"[1]; peptide modifications: H3R2me1 H3K4ac, binder concentration: 500 nM",0.00867 ± 0.00048
same,peptide microarray binding signal,"[2]; peptide modifications: H3R2me1 H3K4ac, binder concentration: 10 nM",0.0133 ± 0.0026
same,peptide microarray binding signal,"[2]; peptide modifications: H3R2me1 H3K4ac, binder concentration: 100 nM",0.0738 ± 0.0056
same,peptide microarray binding signal,[3]; [15],0.00115 ± 0.0001
same,peptide microarray binding signal,[3]; [16],0.001541 ± 1.5e-05
same,peptide microarray binding signal,[4]; [15],0.00402 ± 0.0014
same,peptide microarray binding signal,[4]; [16],0.0011 ± 2.2e-05
B7,peptide microarray binding signal,"[1]; peptide modifications: H3R2cit H3K4me3, binder concentration: 50 nM",0.0156 ± 0.00085
same,peptide microarray binding signal,"[1]; peptide modifications: H3R2cit H3K4me3, binder concentration: 500 nM",0.0357 ± 0.0095
same,peptide microarray binding signal,"[2]; peptide modifications: H3R2cit H3K4me3, binder concentration: 10 nM",0.131 ± 0.042
same,peptide microarray binding signal,"[2]; peptide modifications: H3R2cit H3K4me3, binder concentration: 100 nM",0.19 ± 0.089
same,peptide microarray binding signal,[3]; [17],0.476 ± 0.19
same,peptide microarray binding signal,[3]; [18],0.28 ± 0.066
same,peptide microarray binding signal,[4]; [17],0.0852 ± 0.028
same,peptide microarray binding signal,[4]; [18],0.0601 ± 0.039
B8,peptide microarray binding signal,"[1]; peptide modifications: H3R2me1, binder concentration: 50 nM",0.0145 ± 0.00019
same,peptide microarray binding signal,"[1]; peptide modifications: H3R2me1, binder concentration: 500 nM",0.0334 ± 0.0026
same,peptide microarray binding signal,"[2]; peptide modifications: H3R2me1, binder concentration: 10 nM",0.0175 ± 0.0043
same,peptide microarray binding signal,"[2]; peptide modifications: H3R2me1, binder concentration: 100 nM",0.0456 ± 0.0031
same,peptide microarray binding signal,[3]; [19],0.000698 ± 1.7e-05
same,peptide microarray binding signal,[3]; [20],0.000742
same,peptide microarray binding signal,[4]; [19],0.00202 ± 0.0002
same,peptide microarray binding signal,[4]; [20],0.000461
B9,peptide microarray binding signal,"[1]; peptide modifications: H3R2me1 H3K4me3, binder concentration: 50 nM",0.00765 ± 0.00016
same,peptide microarray binding signal,"[1]; peptide modifications: H3R2me1 H3K4me3, binder concentration: 500 nM",0.0187 ± 0.00094
same,peptide microarray binding signal,"[2]; peptide modifications: H3R2me1 H3K4me3, binder concentration: 10 nM",0.267 ± 0.048
same,peptide microarray binding signal,"[2]; peptide modifications: H3R2me1 H3K4me3, binder concentration: 100 nM",0.215 ± 0.13
same,peptide microarray binding signal,[3]; [21],0.449 ± 0.19
same,peptide microarray binding signal,[3]; [22],0.243 ± 0.053
same,peptide microarray binding signal,[4]; [21],0.106 ± 0.018
same,peptide microarray binding signal,[4]; [22],0.0312 ± 0.0012
B10,peptide microarray binding signal,"[1]; peptide modifications: H3R2cit H3T3ph, binder concentration: 50 nM",0.00364 ± 0.00018
same,peptide microarray binding signal,"[1]; peptide modifications: H3R2cit H3T3ph, binder concentration: 500 nM",0.0133 ± 0.0009
same,peptide microarray binding signal,"[2]; peptide modifications: H3R2cit H3T3ph, binder concentration: 10 nM",0.00125 ± 3.1e-05
same,peptide microarray binding signal,"[2]; peptide modifications: H3R2cit H3T3ph, binder concentration: 100 nM",0.0167 ± 0.011
same,peptide microarray binding signal,[3]; [23],0.00283 ± 0.00066
same,peptide microarray binding signal,[3]; [24],0.00126 ± 8.7e-05
same,peptide microarray binding signal,[4]; [23],0.000846 ± 7.1e-05
same,peptide microarray binding signal,[4]; [24],0.000807 ± 2.9e-05
